Screening data as filed in PubChem.
Six1-Eya2 blk: qHTS Assay for Inhibitors of the Six1/Eya2 Interaction. activity change, % (concentration not given with the values). AlphaScreen GST-Six1/His-Eya2 binding, biochemical; stronger effect = lower value. actives 0.56% (n = 360,000). AID 651725, 2012; also: % is scaled to controls: 0 for no effect and ±100 for the full control effect
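AlphaScreen with GST-Six1 and His-Eya2 (5X mix: 250 nM and 500 nM), glutathione donor and nickel acceptor beads; buffer 50 mM Tris pH 8.0, 300 mM NaCl, 1 mM TCEP; 1 h at 37 C in the dark.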
Mito fusion act: qHTS Assay for Small Molecule Inhibitors of Mitochondrial Division or Activators of Mitochondrial Fusion; S. cerevisiae fusion-defective mutant growth rescue, CellTiterGlo 48 h; Potency, µM (top dose mostly 46.1 µM), inactives show at the highest dose growth rescue (activation), hits mostly activators; actives 0.23% (n = 320,000); AID 485298, 2010; active = well fitted activation curve with a large enough effect; inconclusive = small, poorly fitted or top-dose-only effect; inactive = no such curve, though single readings can be large or run the other way; also: potency is read from the fitted curve at half-maximal effect; % of control where 0% means no effect; nearly all actives have a fitted effect of over 45% in size
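Temperature-sensitive fusion-defective S. cerevisiae (e.g. fzo1-1, mgm1-5) were grown with compound in YPEG medium (3% ethanol, 3% glycerol) for 48 hours at 37C. Growth rescue was measured as viability by CellTiterGlo luminescence after 10 minutes at ambient.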
MBNL1-CUG inh: qHTS Assay for Inhibitors of MBNL1-poly(CUG) RNA binding; Muscleblind-like protein 1 (Homo sapiens), Q9NR56; TR-FRET MBNL1-His/biotin-(CUG)12 binding, 665/545 ratio; Potency, µM (doses to about 57.5 µM), for inactives: at the top dose activity change, negative = inhibition, most hits filed as inhibitors; actives 0.036% (n = 280,000); active = well fitted inhibition curve with a large enough effect in the signal ratio, with a control signal flat, not every such curve was filed as active; inconclusive = small, poorly fitted or top-dose-only effect, or effect the other way, or a change in a side signal; inactive = no such curve, though single readings can be large or run the other way; the % refers to the signal ratio; also: potency is read from the fitted curve at half-maximal effect; % is scaled to controls: 0 for no effect and ±100 for the full control effect
Target sequence (Q9NR56 whole entry, looked up): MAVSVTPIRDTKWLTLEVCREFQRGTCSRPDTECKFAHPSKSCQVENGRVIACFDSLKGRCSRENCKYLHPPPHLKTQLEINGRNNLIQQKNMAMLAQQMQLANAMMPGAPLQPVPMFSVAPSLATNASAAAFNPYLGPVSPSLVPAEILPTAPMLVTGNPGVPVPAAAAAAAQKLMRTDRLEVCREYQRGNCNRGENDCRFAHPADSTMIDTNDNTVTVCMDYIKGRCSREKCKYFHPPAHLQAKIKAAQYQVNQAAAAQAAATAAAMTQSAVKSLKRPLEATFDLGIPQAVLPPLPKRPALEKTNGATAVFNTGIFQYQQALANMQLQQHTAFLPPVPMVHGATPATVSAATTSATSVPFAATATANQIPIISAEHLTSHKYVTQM
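Inhibition of protein-RNA binding appears as loss of TR-FRET between terbium anti-His antibody on MBNL1-His and streptavidin-XL665 on biotin-(CUG)12. Activity is normalized to buffer-only and uninhibited-complex controls.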
uPA surface inh: qHTS for Inhibitors of Cell Surface uPA Generation; Potency, µM (top dose mostly 38.3 µM), without a hit: top-dose activity change, negative = inhibition, usual class: inhibitors; actives 0.31% (n = 330,000); AID 540303, 2011; cell surface uPA generation assay, qHTS; active = well fitted inhibition curve with a large enough effect; inconclusive = small, poorly fitted or top-dose-only effect; inactive = no such curve, though single readings can be large or run the other way; tested in mouse RAW 264.7 cells; also: potency is read from the fitted curve at half-maximal effect; % is scaled to controls: 0 for no effect and ±100 for the full control effect; nearly all actives have a fitted effect of over 55% in size
CtBP-E1A blk: qHTS Assay for Inhibitors of the CtBP/E1A Interaction. CtBP / adenovirus E1A interaction (AlphaScreen). AlphaScreen GST-E1A/His-CtBP binding, 1536-well; stronger effect = lower value. activity change, % (no concentration beside the values). actives 0.49% (n = 340,000). AID 651724, 2012; also: % is scaled to controls: 0 for no effect and ±100 for the full control effect
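AlphaScreen with 125 nM GST-E1A and 125 nM His-CtBP (5X stocks) in Tris pH 8.0, 300 mM NaCl, BSA, Tween 20, TCEP. Compounds preincubated 2 h at 37 deg C, then glutathione donor/nickel acceptor beads added for 1 h at 37 deg C in dark.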
The depositor's hits bear a star; ? = inconclusive; . = no result given; [ ] = another dose, or the depositor's remark. Hits are enriched below; roughly 1.1% of the tested compounds scored in any of these assays. Rule as the data show it, unless noted: active = activity change below about -65%; inconclusive = mostly about -30% to -63%; inactive = weaker than that.

SMILES	Six1-Eya2 blk	Mito fusion act	MBNL1-CUG inh	uPA surface inh	CtBP-E1A blk
COc1cc(/C=C2/SC(=Nc3ccc(O)cc3)NC2=O)cc(OC)c1O	-70.5*	-2.3%	10.6%	-5.2%	0.0
COc1cc(OC)cc(-c2cc3ccc(OC)cc3cn2)c1	9.4	17.8%	.	3.55µM*	5.2
CCOC(=O)C1CCN(Cc2ccc(O)c3ncccc23)CC1	-92.0*	-7.5%	19.4%	-9.0%	-98.1*
COc1cc(/C=C2\C(C)=C(C#N)c3nc(N)c(C#N)c(C)c32)ccc1OCC(=O)O	-73.1*	1.5%	?	-1.7%	-17.5
COc1ccc(N=C2C(=Nc3ccc(OC)cc3)N(c3ccc(OC)cc3)C(=S)N2C)cc1	-69.4*	7.8%	8.8%	-6.8%	-80.0*
CN(Cc1ccccc1)C(=O)c1ccc(Nc2nc(C(N)Cc3ccccc3)cs2)nc1 (stereo not given)	-24.1	.	.	.	?
Cc1cccc(NC(=O)CCC(=O)N/N=C/c2cc([N+](=O)[O-])ccc2O)c1	-78.8*	5.6%	43.7%	-6.3%	-89.8*
Cc1ccc(S(=O)(=O)Nc2cccc3cccnc23)cc1	-70.7*	-0.4%	30.2%	-10.8%	?
CCCCC(=O)NC(c1cccc([N+](=O)[O-])c1)c1ccc2cccnc2c1O (stereo not given)	?	.	.	5.01µM*	.
CCN(CC)C(=O)C1=C(C)N(Cc2ccc(C(C)(C)C)cc2)C(=O)C(CC(=O)NCC2CCCCC2)C1 (stereo not given)	19.2	.	.	.	0.0
C(=C\c1ccccc1)/CN1CCN(C(c2cccc3ccccc23)c2nnnn2C2CCCC2)CC1 (stereo not given)	-22.4	.	.	.	-19.0
O=C(c1ccccc1)c1nn(-c2ccccc2)c(=O)cc1C(F)(F)F	?	11.6%	?	-13.4%	-75.4*
CC(=O)NC(c1cccc([N+](=O)[O-])c1)c1ccc2cccnc2c1O (stereo not given)	-68.6*	6.2%	?	-13.0%	-92.4*
COc1cc(C(=O)OCC#N)ccc1OCc1c(C)noc1C	0.0	0.6%	.	11.2µM*	-16.0
COc1ccc(N2C(N)=C(C#N)C(c3cc(CN4CCOCC4)cs3)C3=C2CCCC3=O)cc1 (stereo not given)	.	3.8%	.	.	.
COc1ccc(/C=C/C(=O)O/N=C(\N)c2ccccn2)cc1OC	-8.9	.	.	4.3%	-73.1*
COC(=O)C[C@H]1CC[C@H](NC(=O)c2ccc(F)cc2)[C@@H](CO)O1	5.2	.	.	.	11.3
Cc1cc(/C=N/NC(=O)c2cccc(N(C)C)c2)c(C)n1-c1cc(C(=O)O)cc(C(=O)O)c1	-67.5*	5.0%	-8.5%	-0.2%	?
CCCS(=O)(=O)NC(=O)C1(C)CCN(C(=O)c2cccs2)C1 (stereo not given)	17.4	.	.	.	-19.9
Cn1ccnc1SCc1ccc([N+](=O)[O-])cc1	-2.0	0.4%	?	.	1.2
CN(C(=O)c1cccc(NC(=O)Cc2cccc(NC(=O)C3CCCN(C(=O)C4CCCCC4)C3)c2)c1)C1CC1 (stereo not given)	7.8	.	.	15.2%	1.7
COc1cccc(C(=O)N/N=C/C(Br)=C/c2ccccc2)c1	-27.9	-1.1%	?	-6.9%	-87.9*
CC(C)(CN1CCCN(CC(C)(C)C(=O)O)C1=O)C(=O)O	3.9	.	.	.	5.3
Cc1nnnn1/C(=C\c1ccccc1)C(=O)OCC(=O)NC1CCCCC1	7.8	-32.4%	.	7.94µM*	7.5
CCC(C)NC(=O)C1CCN(S(=O)(=O)c2cc([N+](=O)[O-])ccc2Cl)CC1 (stereo not given)	4.3	4.4%	?	-9.8%	.
SMILES	Six1-Eya2 blk	Mito fusion act	MBNL1-CUG inh	uPA surface inh	CtBP-E1A blk
COc1ccc2oc(C(=O)Nc3nc4ccccc4[nH]3)c(C)c2c1	2.8	-2.1%	18.0%	3.55µM*	.
O=C(N/N=C/c1sc(=O)[nH]c1-[n+]1ccccc1)c1ccccc1[O-]	-5.0	-5.0%	.	-1.2%	-7.8
Cc1ccc(Nc2nc(-c3ccccc3)cs2)nc1	-0.7	-7.2%	4.6%	10µM*	.
CCOC(=O)c1ccc(NC(=O)Nc2nncs2)cc1	0.3	.	.	.	0.9
CC(=NNC(=S)N1CCCCC1)c1cccc(C)n1	-91.0*	.	.	0.7%	-0.4
Oc1ccc(CN2CCCc3ccccc32)c2cccnc12	-93.3*	-9.3%	10.4%	-9.4%	0.4
Nc1c(O)ccc2c1C(=O)c1ccccc1C2=O	-74.3*	5.2%	?	-1.9%	?
Cc1nnc(SCC(=O)c2c(N)n(C)c(=O)n(C)c2=O)[nH]c1=O	?	-1.1%	0.4%	2.8%	-72.7*
O=C(Cc1ccc(F)cc1)Nc1nc(-c2ccc(F)cc2)cs1	0.0	5.8%	-1.9%	0.5%	-1.0
C=CC(=O)Nc1cccc(N(C)c2ccnc(Nc3ccc(N4CCN(C)CC4)cc3)n2)c1	-29.5	.	.	10µM*	?
CN(O)/C=c1/ccc2c(n1)C(=O)C=CC=2	-92.5*	0.2%	?	-11.0%	-96.4*
COc1ccc(Br)cc1/C=N/n1c(C)nc2ccccc2c1=O	-0.2	-2.3%	-1.3%	-7.1%	-4.5
COc1ccc(/C=C/C(=O)NC(=S)NNC(=O)c2cccnc2)cc1	?	-8.3%	.	-5.3%	1.3
COc1cc2c(cc1OC)C1O[C@](CCCCN3C(=O)c4ccccc4C3=O)(C2)OC2=C1C(=O)CC(C)(C)C2	.	-24.4%[9.22 µM]	11.4%[11.5 µM]	.	.
Cc1cc(-c2ccc(C(C)C)c(S(=O)(=O)N3CCN(c4ccccn4)CC3)c2)on1	-18.6	11.5%	-12.6%	0.891µM*	.
CCN1C(=N)N(c2ccccc2)C(=O)C(CC)(CC)C1=O	11.6	.	.	4.5%	6.3
Cc1ccc2nc(-c3ccccc3)c(Cc3ccccc3C(F)(F)F)n2c1	-18.6	.	.	.	-22.1
CC(C)(C)c1ccc(CC(=O)N2CCC2(C)C(=O)NCc2cccs2)cc1 (stereo not given)	-3.6	.	.	.	0.1
COc1cc(NC(=O)Cn2nnc(-c3ccc(C(F)(F)F)cc3)n2)c(C(=O)O)cc1OC	.	2.0%	.	.	.
C=C(C)Cn1c(N2CC(C)CC(C)C2)nc2c1c(=O)[nH]c(=O)n2C (stereo not given)	3.9	25.1µM*	-2.0%	-12.8%	-7.1
CCCCSCc1[nH]c(=O)[nH]c1C(=O)CCCCC(=O)OCC	-2.6	-2.0%	?	-2.1%	-8.9
CCC(C)[C@H](NC(=O)NC1CCCc2ccccc21)C(=O)O (stereo not given in full)	2.5	0.0%	4.6%	.	6.9
